Screening results as filed in PubChem.
The list is not random: actives were taken first. Their share in the collection is about 19%.
IL1B secr inh: qHTS for Inhibitors of Inflammasome Signaling: IL-1-beta AlphaLISA Primary Screen. THP-1 LPS/ATP IL-1B secretion, AlphaLISA, 16 h; stronger effect = lower value. activity change, % at 57.5 µM. 360,000 compounds, 4.7% hits. AID 743279, 2014; in the data active = activity change below about -50%; inconclusive = mostly about -30% to -49%
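Secreted IL-1B measured by AlphaLISA bead assay after 16 h compound exposure of THP-1 cells; compounds (final up to 57.5 uM) added 1 h before LPS (250 ng/mL) and ATP (1.25 mM) stimulation; lower signal means less secretion.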
TDP1 cell CPT: qHTS for Inhibitors of human tyrosyl-DNA phosphodiesterase 1 (TDP1): qHTS in cells in presence of CPT; chicken DT40 Tdp1-/-;hTDP1 cells + 20 nM CPT, ATP luminescence, 48 h; Potency, µM (titrated, usually from 46.2 µM), without a hit: at the top dose activity change, negative = growth inhibition, usual class: inhibitors; 420,000 compounds, 12% hits; also: potency is read from the fitted curve at half-maximal effect; nearly all actives have a fitted effect of over 55% in size
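Cell growth measured by CellTiter-Glo luminescence after a minimum 48 h, 37 C compound exposure with 20 nM CPT in Tdp1-knockout DT40 cells stably expressing hTDP1, seeded 400/well; qHTS titration format.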
HT1080NT lethal: qHTS for induction of synthetic lethality in tumor cells producing 2HG: qHTS for the HT-1080-NT fibrosarcoma cell line; HT-1080-NT fibrosarcoma viability, CellTiter-Glo ATP luminescence, 48 h; Potency, µM (series often up to 46.1 µM), for the others: at the highest dose activity, negative = less viability, actives largely listed as cytotoxic; 360,000 compounds, 1.6% hits;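 also: NT is the 2HG producing partner of a matched IDH1 knockdown line; potency is read from the fitted curve at half-maximal effect; 0% = DMSO-treated cells and -100% = media-only wells without cells; nearly all actives have a fitted effect of over 55% in size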
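Viability by CellTiter-Glo luminescence after 48 h compound exposure at 37C of HT-1080-NT cells (750/well, RPMI, 5% FBS). % activity scaled between DMSO wells and medium-only wells, then curve-fitted and categorized by curve class.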
TDP1 cell noCPT: qHTS for Inhibitors of human tyrosyl-DNA phosphodiesterase 1 (TDP1): qHTS in cells in absence of CPT. 420,000 compounds, 15% hits. DT40 Tdp1-/- hTDP1 cells, no CPT, ATP luminescence, 48 h. Potency, µM (top dose mostly 46.2 µM), inactives show at the highest dose activity change, negative = growth inhibition, most hits filed as inhibitors; also: potency is read from the fitted curve at half-maximal effect; nearly all actives have a fitted effect of over 55% in size
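DT40 Tdp1-/-;hTDP1 cells, no CPT (DMSO vehicle only), 400 cells/well; compounds pin-transferred; ≥48 hr, 37 °C; CellTiter-Glo 30 min RT dark, luminescence read.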
HT1080 IDH1KD tx: qHTS for induction of synthetic lethality in tumor cells producing 2HG: qHTS for the HT-1080-IDH1KD cell line | HT-1080 IDH1 knockdown viability, ATP luminescence, 48 h | Potency, µM (titrated, usually from 46.1 µM), without a hit: at the top dose activity, negative = toxicity, actives largely listed as cytotoxic | 360,000 compounds, 2% hits | AID 686971, 2013;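 also: potency is read from the fitted curve at half-maximal effect; 0% = DMSO wells and -100% = cell-free medium wells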
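Assay cells: HT-1080 with IDH1 knockdown, 750 per well, RPMI/5% FBS. Exposure: 48 h at 37 °C following 2 h pre-incubation. Read: CellTiter-Glo luminescence; fitted concentration-response, curve class assigned.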
* = called active by the depositor; ? = inconclusive; . = not tested or not shown; ! = not active in a repeat; [ ] = another dose, or the depositor's remark. Unless noted, calls follow the shape of the dose curve; as a rule, active = well fitted curve in the direction sought with a large enough effect; inconclusive = small, poorly fitted or top-dose-only effect, or another doubt; inactive = no such curve, though single readings can be large; an effect the other way counts as inactive or inconclusive. Unless noted, % is scaled to controls: 0 for no effect and ±100 for the full control effect.

SMILES	IL1B secr inh	TDP1 cell CPT	HT1080NT lethal	TDP1 cell noCPT	HT1080 IDH1KD tx
CCOc1ccc(NC(=O)COC(=O)c2c[nH]c3ccccc23)cc1	21	1%	2%	?	-1%
COc1ccc(OC)c(NC(=O)N(C)CCc2c(C)nn(C)c2C)c1	.	-2%	.	?	.
CN(CC(=O)Nc1ccc(Cl)c(C(F)(F)F)c1)C(=O)C1CCC1	-6	?	-2%	?	3%
COc1cccc(NC(=O)CN(C)C(=O)c2cc(S(=O)(=O)N3CCCCC3)ccc2Cl)c1	7	?	0%	?	4%
N#Cc1ccccc1NC(=O)c1ccc(-c2ccccc2Cl)o1	-20	?	-12%	?	-16%
CN(C)C(CNC(=O)C1CCN(S(=O)(=O)c2cc(Cl)ccc2Cl)CC1)Cc1ccccc1 (stereo unspecified)	-12	-57%	1%	?	1%
COc1ccc(CCN2C(=O)N(c3ccc(C)cc3)C(=O)C2CC(=O)Nc2ccc(OC)cc2)cc1 (stereo unspecified)	.	21µM*	.	?	.
Cc1cc(C)c(C(O)c2ncc(-c3cccc4ccccc34)[nH]2)c(C)c1 (stereo unspecified)	0	?	?	?	?
NC(=O)NC(=O)COC(=O)c1cccnc1Nc1ccccc1F	-25	-5%	-4%	-6%	-1%
COc1ccc(CCNS(=O)(=O)c2ccc(N3CCCCS3(=O)=O)cc2)cc1OC	.	?	.	21µM*	.
COc1cc(NC(=O)CSc2nc(=O)n(CCCN3CCOCC3)c3c2CCC3)cc(OC)c1	-8	?	3%	-18%	-8%
Cc1ccc(-c2ccc(CN3C(CC(C)C)C(=O)N(Cc4cn(CCC5OCCCO5)nn4)CCS3(=O)=O)cc2)cc1 (stereo unspecified)	-7	18µM*	?	21µM*	?
CC[C@]12c3[nH]c4cc(CCC(=O)N(C)C)ccc4c3CCN1C(=O)[C@@H](CC(=O)NCc1cccc(C(F)(F)F)c1)C[C@@H]2C(=O)N1CCN(C(=O)c2ccco2)CC1	-28	21µM*	7%	?	3%
CCOc1ccccc1NC(=O)c1ccc2c(c1)C(=O)N(CC)C2=O	-21	0%	1%	3%	14%
c1ccc(-c2nc3ccccc3c3nncn23)cc1	7	?	13%	?	20%
O=[N+]([O-])c1cc2ncccc2c2ncccc12	?	6.5µM*	?	4.6µM*	-25%
CN1CCN(C(=O)C2CCN(c3ncnc4c3nc3n4CCCCC3)CC2)CC1	48	-23%	6%	-3%	8%
C/C(CC1(O)C(=O)N(Cc2ccccc2)c2ccccc21)=N\O (stereo unspecified)	-5	8%	-3%	-2%	3%
CC(NC(=O)Nc1ccc(Cl)cc1)C(c1cccs1)N1CCOCC1 (stereo unspecified)	-4	?	?	?	?
CCOc1ccccc1NC(=O)Cn1nnc(-c2ccc(OCC)c(OCC)c2)n1	2	-21%	-8%	-21%	0%[9.24 µM]
O=C(NNC(=S)NC(=O)c1cccnc1)c1ccccc1	42	?	-3%	23µM*	-29%
O=C(NCc1ccccc1)C1C(c2ccccc2)=Nc2ccccc2N1C(=O)c1ccncc1 (stereo unspecified)	-14	-9%	-17%	-14%	-5%
CC(C)OC(=O)c1cccc(C(=O)OCc2ccco2)n1	-74*	?	-2%	21µM*	24%
COc1ccc(CCC(C)Nc2ccc(F)cc2)cc1 (stereo unspecified)	23	5%	25%	-15%	3%
CNC(=O)C1CC(=O)N(CCc2ccc(OC)c(OC)c2)C(=Nc2ccc(F)cc2)S1 (stereo unspecified)	-77*	7%	2%	?	1%
SMILES	IL1B secr inh	TDP1 cell CPT	HT1080NT lethal	TDP1 cell noCPT	HT1080 IDH1KD tx
CCCCn1c(CCNC(=O)c2ccco2)nc2ccccc21	4	?	0%	?	-7%
Cc1ccc(N2CCN(C(=O)c3nn(C)c4c3CS(=O)(=O)c3ccccc3-4)CC2C)cc1 (stereo unspecified)	-29	21µM*!	3%	?	2%
Cc1ccc(-c2nc3ccccc3[nH]2)cc1NC(=S)NC(=O)c1ccccc1Br	-56*	?	-5%	15µM*	-15%
CCN1CC(CN(C)Cc2cn(-c3ccc(C)cc3)nc2-c2ccc(F)cc2)CC1=O (stereo unspecified)	-21	?	-16%	?	-17%
Oc1ccc2ccccc2c1C=NC12CN3CCN(CN(C3)C1)C2	25	13µM*	-2%	?	-5%
CC1CCCN(S(=O)(=O)CCNC(=O)c2ccccc2)C1 (stereo unspecified)	22	-3%	3%	-5%	5%
CC(C)C[C@@H](CSc1ccccc1)N1CCN(CC(C)C)CCC1=O	-4	29µM*	5%	14µM*	4%
O=C(Nc1ccc2oc(-c3cccnc3)nc2c1)c1cccnc1	-9	-24%	11%	?	-9%
O=C(CSc1nc(Nc2ccccc2)nc(N2CCOCC2)n1)Nc1ccc(Br)cc1F	0	?	-1%	18µM*	1%
CCOc1ccc2[nH]cc(S(=O)(=O)c3ccc(C)cc3)c(=O)c2c1	4	?	5%	?	0%
Cc1cccc(CN2CCN(c3ncccn3)CC2)c1	-16	4%	1%	-3%	-6%
CC1(C)Cc2c(sc3[nH]c(=O)n(CC(=O)NCC4CCCO4)c(=O)c23)CO1 (stereo unspecified)	16	8%	0%	21%	10%
COc1ccc(N(C(=O)/C=C/C(=O)Nc2cc(C)on2)C(C(=O)NC2CCCC2)c2ccccc2C)cc1 (stereo unspecified)	-87*	?	?	21µM*	?
CN(C)c1ccc(N=C/C=C2/N(C)c3ccccc3C2(C)C)cc1	-64*	7.3µM*	-21%	5.2µM*	-10%
CCCCCCCC(=O)N/N=C(\C)c1cccnc1	-16	-12%	6%	-25%	1%
CCOC(=O)[C@]12CCCC=C1N(CCc1ccc(OC)c(OC)c1)C(=O)[C@H](CC(=O)N1CCCCC1)C2	-25	15µM*	-11%	12µM*	-4%
